Test results: PubChem BioAssay
Activity calls are given as the source filed them. Unless noted, how the calls were made is not given here.

What was measured:
[1] = resazurin metabolic signal in HepG2 cells – cell-based, resazurin fluorescence, 24 h, PK04 Diversity Set, profiling panel (AID 1172); details: HepG2 viability, higher = more signal
[2] = budding yeast growth changes without added modifier – OD600, strain BY4716, 24 h, basal condition, primary screen (AID 1173); details: S. cerevisiae BY4716 growth, OD600, 24 h; higher = more signal, called active from +8 up or from −8 down
[3] = viability profiling in MM1S myeloma cells – cell-based, resazurin fluorescence, basal, 24 h, PK04 Diversity Set, profiling panel (AID 1174); details: higher = more signal, called active from +8 up or from −8 down;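 further: MM1S multiple myeloma cell line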
[4] = target: Dihydroorotate dehydrogenase (quinone), mitochondrial (Plasmodium falciparum (isolate 3D7)) (UniProt Q08210); experiment: inhibition of P. falciparum DHODH – biochemical, C-terminal His tag, absorbance 600 nm, primary screen (AID 1175); details: PfDHODH enzyme, DCIP absorbance 600 nm; higher = more signal, called active from +8 up or from −8 down;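 further: recombinant parasite enzyme with a five histidine tag at its C terminus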
Dihydroorotate dehydrogenase (quinone), mitochondrial (Plasmodium falciparum (isolate 3D7)), sequence (Q08210 whole entry, looked up): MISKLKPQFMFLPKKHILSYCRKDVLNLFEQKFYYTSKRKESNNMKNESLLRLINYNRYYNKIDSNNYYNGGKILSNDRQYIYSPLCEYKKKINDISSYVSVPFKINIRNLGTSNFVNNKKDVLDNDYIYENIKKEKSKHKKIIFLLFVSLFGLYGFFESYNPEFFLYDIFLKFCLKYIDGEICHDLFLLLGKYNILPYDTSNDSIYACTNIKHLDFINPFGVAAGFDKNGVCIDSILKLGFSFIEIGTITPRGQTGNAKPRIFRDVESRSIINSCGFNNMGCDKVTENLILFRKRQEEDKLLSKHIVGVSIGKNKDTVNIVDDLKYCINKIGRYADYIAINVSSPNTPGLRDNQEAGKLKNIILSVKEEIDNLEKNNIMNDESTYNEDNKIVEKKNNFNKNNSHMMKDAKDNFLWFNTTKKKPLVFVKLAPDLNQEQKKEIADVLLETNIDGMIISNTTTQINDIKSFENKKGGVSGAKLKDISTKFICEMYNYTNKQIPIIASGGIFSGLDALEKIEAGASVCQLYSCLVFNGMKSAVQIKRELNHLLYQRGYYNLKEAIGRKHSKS

[5] = inhibition of PAO1 biofilm formation – strain PAO1, LB-PBS medium, absorbance 600 nm, primary screen (AID 1176); details: P. aeruginosa PAO1 growth/biofilm, A600, 12 h; higher = more signal
[6] = growth modulation of vineyard yeast isolate – strain RM11-1a, OD600, basal, 24 h, primary screen (AID 1177);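 further: cultures grown under basal conditions with no added stressor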; details: S. cerevisiae RM11-1a growth, OD600, 24 h; higher = more signal, called active from +8 up or from −8 down
[7] = growth of efflux-deficient E. coli DRC39 – strain DRC39, OD650, 24 h, E. coli filamentation inducers, primary screen (AID 1178);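 further: growth measured as culture turbidity by optical density at 650 nm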; details: E. coli DRC39 acrAB, higher = more signal, called active from +8 up or from −8 down
[8] = growth of efflux-deficient E. coli DRC39 – strain DRC39, OD650, 48 h, E. coli filamentation inducers, primary screen (AID 1179);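 further: screen aims at cell division blockers that make cells filament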; details: E. coli DRC39 delta-acrAB growth, higher = more signal, called active from +8 up or from −8 down
[9] = viability profiling in RPMI8226 myeloma cells – cell-based, resazurin fluorescence, basal, 24 h, PK04 Diversity Set, profiling panel (AID 1180); details: higher = more signal;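 further: RPMI8826 multiple myeloma cell line at 5000 cells per well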
[10] = target: E3 ubiquitin-protein ligase XIAP (Homo sapiens) (UniProt P98170); experiment: small molecules binding XIAP protein – biophysical, small-molecule microarray, fluorescence 635 nm, primary screen (AID 1181); details: higher = more signal;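 further: score merges 667 nm emission and signal to noise over triplicate slides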
E3 ubiquitin-protein ligase XIAP (Homo sapiens), sequence (P98170 whole entry, looked up, the tested form may be a part): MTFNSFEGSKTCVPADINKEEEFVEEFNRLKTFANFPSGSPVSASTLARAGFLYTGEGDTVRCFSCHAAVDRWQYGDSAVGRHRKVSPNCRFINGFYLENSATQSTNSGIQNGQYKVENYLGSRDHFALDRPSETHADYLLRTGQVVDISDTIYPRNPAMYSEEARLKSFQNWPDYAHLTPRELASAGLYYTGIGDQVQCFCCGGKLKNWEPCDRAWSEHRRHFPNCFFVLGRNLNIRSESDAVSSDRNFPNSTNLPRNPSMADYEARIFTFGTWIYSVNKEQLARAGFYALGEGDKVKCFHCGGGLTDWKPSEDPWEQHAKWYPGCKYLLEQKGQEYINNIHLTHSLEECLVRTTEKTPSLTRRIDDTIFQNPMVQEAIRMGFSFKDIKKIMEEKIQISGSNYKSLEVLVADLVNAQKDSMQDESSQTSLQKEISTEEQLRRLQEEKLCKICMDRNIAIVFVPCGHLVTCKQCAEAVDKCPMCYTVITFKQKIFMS

[11] = tested on: XIP peptide (Xip251-270) binding; experiment: XIP fragment 251-270 binding compounds – biochemical, small-molecule microarray, fluorescence 635/667 nm, 0.1 µg/mL protein, primary screen (AID 1182); details: fluorescent protein binding, 635 nm, higher = more signal, called active from +8 up or from −8 down
[12] = tested on: XIP peptide (Xip251-270); experiment: compounds binding XIP fragment 251-270 – biochemical, small-molecule microarray, fluorescence 635/667 nm, 0.5 µg/mL protein, primary screen (AID 1183); details: fluorescence 635 nm, higher = more signal
[13] = blood-stage malaria parasite viability loss – strain 3D7, DAPI fluorescence, 100 nL, primary screen (AID 1184);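 further: parasites grown inside human red blood cells in medium with human serum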; details: P. falciparum 3D7 growth, 3 d, higher = more signal
[14] = target: Homeobox protein Hox-A13 (Mus musculus) (UniProt Q62424); experiment: disruptors of Hoxa13 oligonucleotide interaction – biochemical, fluorescence polarization, labeled oligonucleotide, primary screen (AID 1185); details: Hoxa13:DNA binding, 15 min, higher = more signal, called active from +8 up or from −8 down
Homeobox protein Hox-A13 (Mus musculus), sequence (Q62424 whole entry, looked up): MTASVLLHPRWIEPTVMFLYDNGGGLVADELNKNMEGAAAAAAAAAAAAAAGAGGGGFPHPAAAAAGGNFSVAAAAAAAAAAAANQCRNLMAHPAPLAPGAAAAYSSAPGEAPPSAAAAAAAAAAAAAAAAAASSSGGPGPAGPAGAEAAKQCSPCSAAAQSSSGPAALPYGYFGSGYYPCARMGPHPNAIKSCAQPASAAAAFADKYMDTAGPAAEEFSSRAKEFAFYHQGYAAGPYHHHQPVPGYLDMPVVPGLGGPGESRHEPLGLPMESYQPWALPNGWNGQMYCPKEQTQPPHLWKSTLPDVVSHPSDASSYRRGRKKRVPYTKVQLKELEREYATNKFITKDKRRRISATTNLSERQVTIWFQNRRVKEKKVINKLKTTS

[15] = blockers of DNA damage checkpoint Chk1 activation – imaging, HeLa, hydroxyurea, phospho-Chk1 antibody, percent positive cells, primary screen (AID 1186); details: hydroxyurea-induced phospho-Chk1 immunofluorescence imaging, higher = more signal
[16] = blockers of DNA damage checkpoint Chk1 activation – imaging, HeLa, hydroxyurea, phospho-Chk1 nuclear intensity, primary screen (AID 1187); details: hydroxyurea-induced phospho-Chk1 immunofluorescence imaging, higher = more signal

| SMILES | z-score [1] | z-score [2] | z-score [3] | composite z-score [4] | z-score [5] | z-score [6] | z-score [7] | z-score [8] | z-score [9] | composite z-score [10] | composite z-score [11] | composite z-score [12] | z-score [13] | z-score [14] | z-score [15] | z-score [16] |
| --- | --- | --- | --- | --- | --- | --- | --- | --- | --- | --- | --- | --- | --- | --- | --- | --- |
| C=C(CCCC)C(=O)CC[C@@H](OC(C)=O)c1cccc(OCCO)c1 | -0.749 | -17.8 (active) | -1.01 (inactive) | -3.64 (inactive) | 0.367 (inactive) | -19.2 (active) | -0.55 (inactive) | -0.528 (inactive) | -1.07 | 0.136 | -0.0399 (inactive) | 0.0194 | -1.47 | -3.72 (inactive) | 0.163 (inactive) | 0.0394 (inactive) |
| CC1CC/C=C\[C@H]2OC34C=CCN(C(C)C)C(=O)[C@H]3N(CCCO)C(=O)[C@@H]4C2C(=O)O1 (stereo partly drawn) | 0.49 | -0.404 (inactive) | 0.48 (inactive) | 0.395 (inactive) | -0.91 (inactive) | -0.467 (inactive) | 1.05 (inactive) | 0.634 (inactive) | 0.817 | 0.0131 | 0.94 (inactive) | -0.835 | -0.0943 | -2.96 (inactive) | -0.471 (inactive) | -0.415 (inactive) |
| [N-]=[N+]=Nc1ccccc1C[C@@]1(C(N)=O)N=C(c2ccc(OCCCO)cc2)O[C@@H]1c1ccccc1 | -0.501 | -1.86 (inactive) | -0.6 (inactive) | -0.684 (inactive) | 0.218 (inactive) | -0.364 (inactive) | 0.289 (inactive) | -1.01 (inactive) | -0.652 | -0.0344 | 0.353 (inactive) | -0.649 | -2.14 | -4.43 (inactive) | -0.332 (inactive) | -0.449 (inactive) |
| C=CCC(OC(C)=O)[C@@H]1[C@@H](N(Cc2cc3ccccc3o2)C(=O)Cc2ccc(F)cc2)c2cc(OCCCO)ccc2N1C(=O)Cc1ccc(OC)cc1 (stereo partly drawn) | 0.217 | -0.449 (inactive) | 0.301 (inactive) | -1.66 (inactive) | 0.632 (inactive) | -0.711 (inactive) | -0.201 (inactive) | -0.416 (inactive) | -0.115 | 0.0769 | -0.386 (inactive) | -0.0246 | 0.163 | -2.68 (inactive) | 0.784 (inactive) | 0.0687 (inactive) |
| COc1ccc([Si](C)(C)[C@@H]2[C@@H](CC(=O)N3CCC[C@H]3CO)O[C@]3(C(=O)N(Cc4cccc(N5CCC5=O)c4)c4ccccc43)[C@H]2C)cc1 | -1.1 | -0.0905 (inactive) | -2.64 (inactive) | -3.15 (inactive) | 1.19 (inactive) | 1.03 (inactive) | 0.52 (inactive) | 0.388 (inactive) | -3.51 | -0.152 | 1.07 (inactive) | 0.824 | -0.744 | -2.64 (inactive) | -0.532 (inactive) | 0.535 (inactive) |
| CCCC=C(CCC)[C@@H](NC(=O)c1ccc(-c2ccccc2)cc1)c1ccc(C(=O)OC)cc1 | 0.664 | 1.44 (inactive) | -0.438 (inactive) | 0.407 (inactive) | -0.126 (inactive) | 1.23 (inactive) | 0.0519 (inactive) | -0.21 (inactive) | -0.361 | 0.0512 | -0.144 (inactive) | 0.0922 | 0.208 | -0.539 (inactive) | 0.125 (inactive) | -0.115 (inactive) |
| O=C1O[C@@H](c2ccccc2)[C@@H](c2ccccc2)N2[C@@H](c3ccc(OCCO)cc3)[C@]3(C(=O)Nc4ccc(C#CCCO)cc43)[C@@H](C(=O)N3CCCCCCC3)[C@H]12 | 0.0125 | -0.355 (inactive) | 0.605 (inactive) | 0.221 (inactive) | 1.72 (inactive) | 1.17 (inactive) | -0.515 (inactive) | 0.543 (inactive) | 1.55 | 0.733 | 2.93 (inactive) | 0.883 | -2.22 | -12.2 (active) | -0.148 (inactive) | 0.224 (inactive) |
| COCCCNC(=O)[C@@]1(C)c2ccccc2C(=O)N(Cc2ccc(OC(F)(F)F)cc2)[C@H]1c1ccc(CO)cc1 | -0.576 | -0.0763 (inactive) | -0.741 (inactive) | -0.617 (inactive) | 0.431 (inactive) | -0.419 (inactive) | 0.434 (inactive) | 1.17 (inactive) | -0.661 | -0.148 | 0.111 (inactive) | 0.187 | -0.313 | -2.89 (inactive) | -0.143 (inactive) | -0.339 (inactive) |
